Assay results reported in PubChem BioAssay AID927 (National Center for Advancing Translational Sciences (NCATS), 2007).
Out of some 60,000 compounds screened, about 65 (0.1%) were called active. Calls come from the whole dose curve; as a rule, active = well fitted inhibition curve with a large enough effect; inconclusive = small, poorly fitted or top-dose-only effect; inactive = no such curve, though single readings can be large or run the other way. Many of the other results were omitted from the sample, so actives are more common in it than they were.

biological target: Ubiquitin carboxyl-terminal hydrolase 2 (Homo sapiens) (UniProt O75604); assay: qHTS Assay for Inhibitors of Ubiquitin-specific Protease USP2a; details: USP2a enzymatic assay; Potency: qHTS inhibition; series mostly up to 38.3 µM; note: nearly all actives have a fitted effect of over 60% in size;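 for Activity change, negative = inhibition: plate controls were DMSO for no effect and NEM full inhibition control for full effect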
Method in brief: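 USP2 core (20 nM final) was preincubated with compound for 30 min at RT in 20 mM Tris-HCl pH 8.0, 2 mM CaCl2, 2 mM beta-mercaptoethanol; Ub-PLA2 (20 nM) plus NBD C6-HPC (20 uM) then added, fluorescence read after 2.5 h.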
Potency is the fitted concentration of half-maximal effect.

Chain of Ubiquitin carboxyl-terminal hydrolase 2 (Homo sapiens) (O75604 whole entry, looked up): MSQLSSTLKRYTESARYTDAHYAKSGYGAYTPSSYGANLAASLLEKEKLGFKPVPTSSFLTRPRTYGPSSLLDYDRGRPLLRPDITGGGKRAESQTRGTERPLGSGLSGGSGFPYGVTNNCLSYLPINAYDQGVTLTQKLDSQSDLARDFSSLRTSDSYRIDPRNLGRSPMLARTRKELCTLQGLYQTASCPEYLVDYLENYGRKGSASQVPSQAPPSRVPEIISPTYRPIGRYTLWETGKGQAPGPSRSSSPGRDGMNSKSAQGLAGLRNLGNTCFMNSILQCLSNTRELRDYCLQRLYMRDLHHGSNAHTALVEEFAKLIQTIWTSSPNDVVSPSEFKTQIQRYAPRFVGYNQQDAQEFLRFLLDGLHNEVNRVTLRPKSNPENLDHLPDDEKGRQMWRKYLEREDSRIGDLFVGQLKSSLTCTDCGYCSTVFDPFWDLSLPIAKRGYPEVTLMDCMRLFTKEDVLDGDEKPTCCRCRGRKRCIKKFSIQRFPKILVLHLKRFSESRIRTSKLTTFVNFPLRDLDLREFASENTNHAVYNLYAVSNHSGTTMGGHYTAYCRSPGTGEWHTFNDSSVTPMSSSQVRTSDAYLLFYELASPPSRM

Activity change, negative = inhibition, inactive:
O=c1c(O)c(-c2ccc(O)cc2)oc2ccccc12, CC(Sc1nncs1)C(=O)NCc1ccc2c(c1)OCO2 (configuration not stated), O=C(NCCSc1ccccc1)c1ccco1, CCCc1[nH]nc2c1C(C1CC=CCC1)C(C#N)=C(N)O2 (configuration not stated), COc1ccc(C2CC(=O)C=C(NCC3CCCO3)C2)cc1 (configuration not stated), CC1CCN(C(=O)Cn2cc(C(=O)c3ccco3)c3ccccc32)CC1, O=C(NCCCNCc1ccccc1)c1ccc(/C=N/O)nc1 5.49% [at 7.66 µM], COc1ccc(CCC(=O)c2c(O)cc(OC3OC(CO)C(O)C(O)C3O[C@@H]3OC(C)C(O)C(O)C3O)cc2O)cc1O (some centres not stated), Cc1ccc(S(=O)(=O)N(C)CC(=O)NC2CCCC2)cc1, CN1CCCc2cc(C#N)c(=O)[nH]c21 2.48% [at 7.66 µM], CCOC(=O)c1cc2c(n(-c3ccc(C)cc3)c1=O)CCCC2=O, CCC1=C/C(=C\c2ccc3c(c2)OCO3)C(=O)S1, COCCn1c(=O)c(-c2cc(F)cc(F)c2)nc2cnc(N3CCNCC3)nc21, CCC(=O)N1c2ccc(S(=O)(=O)CCC(=O)N3CCN(c4ccccc4)CC3)cc2CC1C (configuration not stated), COC(=O)c1cccc(NC(=O)CSc2nc(C)cc(=O)[nH]2)c1, CC12C(=O)N(n3cnnc3)C(=O)C1C1C=CC2C1 (configuration not stated), CCOc1ccccc1N(CC(=O)Nc1ccccc1C(=O)OC)S(C)(=O)=O -1.62% [at 7.66 µM], CN(Cc1ccco1)c1ncncc1-c1ccoc1, Cc1nnc(SCc2cc(=O)[nH]c(N3CCN(Cc4ccccc4)CC3)n2)s1, CC(=O)Nc1ccc(S(=O)(=O)N2CCSCC2)cc1, N#CC1=C(N)Oc2cc(O)ccc2C1C1CCCCC1 (configuration not stated), COc1cc(OC)c(NC(=O)c2ccc(Br)o2)cc1Cl 12% [at 7.66 µM], COc1ccc(N2CCN(CCNC(=O)c3nnc(Cc4c(F)cccc4Cl)o3)CC2)cc1, Cc1nn(C)c(C)c1S(=O)(=O)N1CCc2ccccc21, Nc1ncnc2c1ncn2C1CC(O)C(CO)O1 (configuration not stated), O=C1NC(c2cc3c(cc2Cl)OCO3)Oc2ccccc21 (configuration not stated)

Potency, active:
CC(C)NC(=O)N1CCCC2(CCN(C(=O)c3cccn3C)CC2)C1 10 µM
